CRFBP-R2 agonist = CRF-BP/CRF-R2 complex agonism | activation, % at 13.2 µM | AID 588473 | 0.46% of 350,000 active | HEK293 CRF-R2/CRF-BP, calcium dye fluorescence (FLIPR); percent of saturating CRF peptide response;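 active means activation of at least 50%, plus an integration ratio under a set limit after plate pattern correction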
GRIN3A LBD mod = modulates the human NR3A ligand-binding domain | NR3A LBD differential scanning fluorimetry, Tm shift; 0% = protein alone, 100% = glycine-bound protein | Tm shift relative to glycine control, % at 25 µM | 2.5% of 340,000 active;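 active means melting temperature shift of at least 10% of the positive control shift, at one fixed dose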
CRFR2-BP antag = CRF-BP/CRF-R2 complex antagonism; 0.59% of 350,000 active; inhibition, % at 11.8 µM; HEK293 CRF-R2/CRF-BP, CRF-induced calcium fluorescence;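 active means inhibition of the ligand-induced calcium signal above about 50% at the single tested concentration, limit read from the data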
TMEM16A inh = mouse TMEM16A channel inhibition, primary screen; 1.2% of 310,000 active; normalized B-score (activity score, 25-100; higher = stronger inhibition) at 10 µM; HEK293 TMEM16A/YFP iodide influx fluorescence, ionomycin;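 active means ratio plate-corrected score three or more library SD toward inhibition, starting fluorescence score within five deviations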;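 further: score derived from kinetic fluorescence span divided by baseline fluorescence per well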
Target sequence (Q8BHY3 whole entry, looked up): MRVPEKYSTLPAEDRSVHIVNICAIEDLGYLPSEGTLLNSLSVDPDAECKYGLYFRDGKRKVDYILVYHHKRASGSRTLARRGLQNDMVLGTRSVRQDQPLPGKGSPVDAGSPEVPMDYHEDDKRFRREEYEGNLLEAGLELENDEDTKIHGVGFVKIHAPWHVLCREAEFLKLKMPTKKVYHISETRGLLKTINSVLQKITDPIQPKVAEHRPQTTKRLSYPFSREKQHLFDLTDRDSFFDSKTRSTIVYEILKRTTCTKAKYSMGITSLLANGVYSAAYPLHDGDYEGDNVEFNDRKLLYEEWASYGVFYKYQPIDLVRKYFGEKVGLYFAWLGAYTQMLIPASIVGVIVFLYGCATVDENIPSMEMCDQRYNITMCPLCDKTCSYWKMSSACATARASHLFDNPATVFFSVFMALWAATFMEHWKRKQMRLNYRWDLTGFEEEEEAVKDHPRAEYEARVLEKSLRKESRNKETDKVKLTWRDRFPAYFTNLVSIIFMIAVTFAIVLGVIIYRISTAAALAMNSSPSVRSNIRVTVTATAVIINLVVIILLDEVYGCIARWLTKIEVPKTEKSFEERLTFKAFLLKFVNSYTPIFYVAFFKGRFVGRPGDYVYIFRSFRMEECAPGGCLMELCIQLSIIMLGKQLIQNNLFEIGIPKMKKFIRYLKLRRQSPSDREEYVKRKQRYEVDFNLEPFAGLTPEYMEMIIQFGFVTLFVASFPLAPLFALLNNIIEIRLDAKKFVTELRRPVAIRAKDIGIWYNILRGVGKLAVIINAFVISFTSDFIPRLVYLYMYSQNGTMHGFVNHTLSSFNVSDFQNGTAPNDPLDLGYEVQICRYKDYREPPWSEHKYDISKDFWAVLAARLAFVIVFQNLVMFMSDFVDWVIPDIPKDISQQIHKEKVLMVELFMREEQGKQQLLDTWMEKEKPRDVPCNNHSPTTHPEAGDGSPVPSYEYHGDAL
ANO1 activ = mouse TMEM16A channel activation, primary screen; HEK293 TMEM16A/YFP-H148Q/I152L, iodide quench fluorescence; active compounds read low; B-score at 10 µM; 0.3% of 340,000 active;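 active means fluorescence-ratio B-score plate-corrected deviation score at least 3 library SD below zero, with starting fluorescence score within 5 deviations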;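 further: channel opened by trigger with iodide after compound preincubation; score built on the fluorescence ratio of max minus min over baseline; more negative score means more quench and so TMEM16A activation or potentiation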
MPTP inh = inhibitors of mitochondrial permeability transition pore | AID 602449 | 1.4% of 360,000 active | inhibition, % at 10 µM | isolated mouse mitochondria, Ca2+ swelling absorbance, 30 min;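 active means inhibition of 50% or more, scaled per plate between neutral and stimulator controls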
Each line names hits and unclear results; the compound was inactive in the other large screens. Most compounds without a hit are left out; they make up all but 5.1% or so of the library.

O=C(Nc1ccc2oc(=O)ccc2c1)c1ccc(-c2ccccc2[N+](=O)[O-])o1	GRIN3A LBD mod 30
O=C(Nc1cccc(-c2nc3ccccc3[nH]2)c1)c1cccc(NC(=O)c2ccco2)c1	GRIN3A LBD mod 20
COc1ccc(NC(=O)c2ccc(N3C(=O)C4CC=C(Cl)CC4C3=O)cc2)cc1 (stereo unspecified)	GRIN3A LBD mod 18
COc1cc(Cn2nnc3ccccc32)ccc1O	none
COc1ccccc1CNc1nc(Nc2cccc(-c3cnco3)c2)c2sccc2n1	none (no result: CRFBP-R2 agonist, GRIN3A LBD mod, CRFR2-BP antag, TMEM16A inh, ANO1 activ)
COc1ccc(C(=O)c2sc(Nc3cccc(OC)c3)c(C(=O)Nc3cccc(C)c3C)c2N)cc1	CRFBP-R2 agonist 121.3
N#Cc1c(-c2ccccc2)cc(-c2ccc(O)cc2)nc1N	GRIN3A LBD mod 15
c1ccc(Sc2ncnc3c2oc2ccccc23)cc1	GRIN3A LBD mod 33.8
CC1(c2ccc3ccccc3c2)NC(=O)N(CC(=O)Nc2ncccc2O)C1=O (stereo unspecified)	none (no result: TMEM16A inh)
O=C(Nc1ncc([N+](=O)[O-])s1)c1ccccc1Br	TMEM16A inh 100
COc1ccc(NC(=O)c2ccc(NC(=O)c3cccs3)cc2)cc1	GRIN3A LBD mod 25.6
Cc1ccc(OCCCC(=O)Nc2ccc(S(N)(=O)=O)cc2)cc1	ANO1 activ -5.26
COc1ccc(OC)c(NC(=O)COc2ccc3c(c2)CCC3)c1	none (no result: TMEM16A inh)
CCCOc1ccc(C(=O)NNC(=S)NC(=O)c2cc(-c3ccccc3)nc3ccccc23)cc1	GRIN3A LBD mod 18.4
O=C1C(Cl)=C(N2CCCCC2)C(=O)C(Cl)=C1c1cnc(N2CCCCC2)s1	none (no result: TMEM16A inh)
COc1ccc(S(=O)(=O)N(C)C[C@H]2OCc3cnnn3CCCC(=O)N([C@H](C)CO)C[C@@H]2C)cc1	none (no result: GRIN3A LBD mod, TMEM16A inh, ANO1 activ)
N#Cc1ccc(S(=O)(=O)N2CCCCC2c2cc(C(=O)N3CCOCC3)no2)cc1 (stereo unspecified)	none (no result: CRFBP-R2 agonist, GRIN3A LBD mod, CRFR2-BP antag, TMEM16A inh, ANO1 activ)
O=C(CCC(NC(=O)OCc1ccccc1)C(=O)OCc1ccccc1)NCC(=O)OCc1ccccc1 (stereo unspecified)	GRIN3A LBD mod 12
O=C(O)c1ccccc1-c1ccc(/C=C/c2cc(C(F)(F)F)[nH]c(=O)n2)o1	CRFBP-R2 agonist 169.5 (no result: TMEM16A inh)
COc1ccc(Br)c2oc(SC)cc(=O)c12	GRIN3A LBD mod 10.1
COc1ccc(Cl)cc1NC(=O)CC(=O)Nc1cc(Cl)ccc1OC	none
CCCCN(C(=O)CC1CCCC1)c1c(N)n(CCCC)c(=O)[nH]c1=O	none (no result: TMEM16A inh)
CCOC(=O)c1nn(-c2ccccc2Cl)c(=O)cc1OCC(=O)Nc1cccc(OC)c1	none
CC(C)c1ccc(NC(=S)NN2CCOCC2)cc1	CRFBP-R2 agonist 83, CRFR2-BP antag 50
COc1ccccc1NS(=O)(=O)c1cc(C(=O)N2CCCC2)ccc1F	CRFR2-BP antag 79.3 (no result: TMEM16A inh)
COc1cccc(/C=N/NC(=O)c2ccc(-c3ccccc3)cc2)c1O	GRIN3A LBD mod 26
Cc1ccc(C(CNS(=O)(=O)c2ccccc2)N2CCN(C)CC2)cc1 (stereo unspecified)	none
Cc1cccc(NCC(=O)N/N=C\c2c[nH]c3ccccc23)c1	GRIN3A LBD mod 16
CCOc1ccccc1NC(=O)CCc1nnc2ccc(N3CCC(C)CC3)nn12	CRFR2-BP antag 68.5
O=C(Nc1cccc(-c2csc(Nc3ccc(Cl)cc3)n2)c1)c1cccc(C(F)(F)F)c1	GRIN3A LBD mod 26.3
COC(=O)c1ccc(NC(=O)CCn2c(=O)oc3ccccc32)cc1	none
Cc1nn(-c2ccccc2)c(C)c1/C=N/NC(=O)c1cc(-c2ccc(Cl)s2)[nH]n1	GRIN3A LBD mod 12
COc1ccc(OC(=O)N(C)C[C@H]2OCc3cn(nn3)CCCC(=O)N([C@H](C)CO)C[C@@H]2C)cc1	none (no result: GRIN3A LBD mod, TMEM16A inh, ANO1 activ)
CN(c1ccc(OC(=O)c2ccc(-n3cncn3)c([N+](=O)[O-])c2)cc1)S(=O)(=O)c1ccccc1	none (no result: TMEM16A inh)
CC(OC(=O)CCN1C(=O)C2CC=CCC2C1=O)C(=O)c1ccc(F)cc1 (stereo unspecified)	none (no result: TMEM16A inh)
COc1ccccc1NC(=O)c1ccc(NC(=O)c2ccc(=O)[nH]c2)cc1	none (no result: TMEM16A inh)
Cc1ccc(O)c(NC(=O)c2cc(-c3ccc(F)cc3)on2)c1	GRIN3A LBD mod 217.2
O=C(CSc1nc(-c2ccc(F)cc2)nc2c1Cc1ccccc1O2)Nc1ccc(C(=O)O)cc1	GRIN3A LBD mod 33.5 (no result: TMEM16A inh)
CC1CCc2sc(C(=O)NNC(=S)NC3CC3)cc2C1 (stereo unspecified)	none
Cc1ccc2c(c1)N(C(=O)CCC(=O)NCCCN1CCOCC1)CCO2	none
COc1ccc(OC)c(NC(=O)c2cc3n(n2)C(C(F)(F)F)CC(c2ccc4c(c2)OCO4)N3)c1 (stereo unspecified)	none
CCNC(=S)NCc1ccc(Cl)cc1	ANO1 activ -9.59
CC(=O)c1ccc(NC(=O)CCc2nnc3ccc(N4CCC5(CC4)OCCO5)nn23)cc1	CRFR2-BP antag 64.7
CSc1cccc(NC(=O)CCCNC(=O)c2ccc(Cl)cc2)c1	none
NC(=O)CCCSc1nc2ccccc2[nH]1	none
O=C(c1ccc(CS(=O)c2cccc(Cl)c2)o1)N1CCCCCC1 (stereo unspecified)	none
Cc1cccc(OCc2nnc(N)s2)c1C	GRIN3A LBD mod 12
CCCCCCCCCCCn1nnnc1N	none (no result: TMEM16A inh)
O=C(NCc1ccco1)C1CC(c2ccccc2C(F)(F)F)=NO1 (stereo unspecified)	none
O=C(N/N=C/c1ccc(OC(=O)c2ccccc2Cl)cc1)c1ccccn1	none
Cn1cc(/C=C/C(=O)c2ccccc2)c2ccccc21	none
CC1(C(=O)NS(=O)(=O)c2ccc(Cl)cc2)CCN1C(=O)Cc1ccc(Cl)cc1Cl (stereo unspecified)	none (no result: CRFBP-R2 agonist, GRIN3A LBD mod, CRFR2-BP antag, TMEM16A inh, ANO1 activ)
Cc1cc(S(=O)(=O)N2CCCC(C)C2)ccc1-n1cnnn1 (stereo unspecified)	none
CS(=O)(=O)c1ccc2nc(NC(=O)c3ccc(NS(=O)(=O)c4cccc([N+](=O)[O-])c4)cc3)sc2c1	GRIN3A LBD mod 16
CN(C)S(=O)(=O)c1ccc(NC(=O)c2cc3ccccc3o2)cc1	GRIN3A LBD mod 31
CCOC(=O)N1CCN(S(=O)(=O)c2ccc(C)c(C)c2C)CC1	CRFR2-BP antag 93.8
COc1ccc2nc(C)cc(SCC(=O)N/N=C/c3ccc(O)cc3O)c2c1	GRIN3A LBD mod 25
OC(CNCC1COc2ccccc2O1)COc1ccccc1F (stereo unspecified)	none
COCCNC(=S)N(CCO)Cc1cc2cc3c(cc2[nH]c1=O)OCCO3	none
CC(=O)OCC(=O)Nc1ccc(SC(F)F)cc1	none
CCOC(=O)c1c(C)[nH]c(C)c1C(=O)COC(=O)/C=C/c1ccc(OC(F)F)cc1	none
CC(=O)Nc1ccc(SC[C@H](CC(C)C)N2CCN(CC(C)C)CCC2=O)cc1	GRIN3A LBD mod 12.9
CCCSc1oc(-c2ccco2)nc1S(=O)(=O)c1ccccc1	none
CC(=O)Nc1ccc(/C=N/NC(=O)CCN2CCN(c3ccccc3)CC2)cc1	GRIN3A LBD mod 33

Source: PubChem (several laboratories)
